# Experimental data reported in PubChem BioAssay (EPA / NIEHS).
# “And” between values parts separate entries of the source, which are not always exact repeats. Identical values can stand only once. Records with an inconclusive call do not appear. The source made the active and inactive calls. The calls were made as follows, unless noted: active = hit-call score of the fitted dose curve at least 0.9, where 1 is the maximum; inconclusive = response in the unintended direction; inactive = score below 0.9.
# What was measured:
# [1] = CCTE_Shafer_MEA_acute_spike_number: CCTE's Neural Acute Assay for Total Number of Spikes, Shafer Lab (AID 2284008; active = hit-call score of the fitted dose curve at least 0.9, where 1 is the maximum; inactive = score below 0.9;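 as to AC50: curve fitted for decrease in spike count so AC50 reflects inhibitors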)
# How it was run: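 Read-out is the total spike count over 40 min, expressed as percent change from each well's own pre-treatment baseline and fitted in the loss direction against DMSO. Rat cortical neurons were exposed at 0.03-40 uM on DIV 13 or 15.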
# [2] = target: Nucleoli Translocation, AR (gene 367) (UniProt P10275); assay: UPITT_HCI_U2OS_AR_TIF2_Nucleoli_Agonist: University of Pittsburgh U2OS Androgen Receptor-Transcriptional Intermediary Factor 2 (AR-TIF2) Agonism High Content Imaging Assay for Nucleoli Translocation (AID 2283998)
# How it was run: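 Readout is red (AR-RFP) fluorescence localized to nucleoli, measured by high-content imaging and analysed for increase relative to DMSO. Compound series spanned 0.195 to 50 uM final in 0.5% DMSO.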
# [3] = target: Ratio of Nucleoli Translocation and Cytoplasm, AR (gene 367) (UniProt P10275); assay: UPITT_HCI_U2OS_AR_TIF2_Nucleoli_Cytoplasm_Ratio_Antagonist: University of Pittsburgh U2OS Androgen Receptor-Transcriptional Intermediary Factor 2 (AR-TIF2) Antagonism High Content Imaging Assay for Ratio of Nucleoli Translocation and Cytoplasm (AID 2283999);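 also: antagonists lower the DHT-driven ratio of nucleolar to cytoplasmic red signal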
# How it was run: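 High-content imaging of red fluorescence ratio, nucleoli versus cytoplasm, in U2OS expressing AR-RFP and TIF2-GFP, fitted relative to DHT. Compounds tested once at 20 uM final, then 0.195 to 50 uM final in serial dilution.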
# [4] = target: Ratio of Nucleoli Translocation and Cytoplasm, AR (gene 367) (UniProt P10275); assay: UPITT_HCI_U2OS_AR_TIF2_Nucleoli_Cytoplasm_Ratio_Agonist: University of Pittsburgh U2OS Androgen Receptor-Transcriptional Intermediary Factor 2 (AR-TIF2) Agonism High Content Imaging Assay for Ratio of Nucleoli Translocation and Cytoplasm (AID 2284000);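 also: hits raise the red nucleolar to cytoplasm ratio above vehicle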
# How it was run: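 Compounds tested at 20 uM final in primary screen (0.2% DMSO) and 0.195-50 uM final in dose-response (0.5% DMSO). Imaging of human U2OS cells bearing RFP-AR and GFP-TIF2; endpoint is nucleoli/cytoplasm red signal ratio, positive direction relative to DMSO.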
# [5] = CCTE_Simmons_MITO_basal_resp_rate: CCTE's HepG2 Seahorse XF Respirometric Screening Assay at Basal Respiratory State, Simmons Lab (AID 2284001; active = hit-call score of the fitted dose curve at least 0.9, where 1 is the maximum; inactive = score below 0.9); conditions: actives raise or lower the signal
# How it was run: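 Basal-phase OCR in HepG2 cells, read at 6-min intervals across a 72-min run, with test compound injected at 125 nM–100 uM final (7 points). Fitted both directions against DMSO; three biological replicates per concentration.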
# [6] = CCTE_Simmons_MITO_max_resp_rate: CCTE's HepG2 Seahorse XF Respirometric Screening Assay at Maximal Respiratory State [uncoupled], Simmons Lab (AID 2284002; active = hit-call score of the fitted dose curve at least 0.9, where 1 is the maximum; inactive = score below 0.9); conditions: actives raise or lower the signal
# How it was run: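 Read-out is oxygen consumption rate at maximal respiration, taken after FCCP uncoupling of compound-treated HepG2 cells. Seven final concentrations from 125 nM to 100 uM were tested, each in three biological replicates.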
# [7] = CCTE_Simmons_MITO_inhib_resp_rate: CCTE's HepG2 Seahorse XF Respirometric Screening Assay at Inhibited Respiratory State [full ETC block], Simmons Lab (AID 2284006; active = hit-call score of the fitted dose curve at least 0.9, where 1 is the maximum; inactive = score below 0.9); conditions: actives raise or lower the signal
# How it was run: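 This endpoint is the respiration rate remaining after rotenone/antimycin A block, in HepG2 cells on a Seahorse XF96. Chemicals spanned 125 nM–100 uM final, in three biological replicates. OCR was read every 6 minutes for 72 minutes and compared with DMSO vehicle.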
# [8] = CCTE_Simmons_MITO_viability: CellTiter-Glo Viability Assessment for CCTE's HepG2 Seahorse XF Respirometric Screening Assay [post-hoc], Simmons Lab (AID 2284007);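 as to AC50: cells exposed to chemical for 90 min before the ATP read; actives lower ATP signal relative to DMSO baseline meaning reduced viability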
# How it was run: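 Luciferase-coupled ATP read-out after the Seahorse run: HepG2 cells treated 90 minutes with test chemical, 7-point series of 125 nM–100 uM final, in triplicate biological runs. Vehicle DMSO; dichlone as positive control over 8 concentrations.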
# [9] = CCTE_Harrill_HTTr_Apoptosis_PRF_DMEM_24hr: (Pilot) CCTE's 24-hour Apoptosis Assessment for the High-Throughput Transcriptomics (HTTr) Platform, in MCF-7 cells cultured in phenol red-free DMEM + 10% charcoal-stripped fetal bovine serum, Harrill Lab (AID 2283986; active = hit-call score of the fitted dose curve at least 0.9, where 1 is the maximum; inactive = score below 0.9)
# How it was run: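 Eight concentrations tested for 24 h on MCF-7 grown in charcoal-stripped serum, phenol red-free DMEM. High content imaging of CellEvent Caspase 3/7 Green signal gives apoptosis read-out, fitted both ways relative to DMSO.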
# DIO1 (gene 1733) = assay: CCTE_GLTED_hDIO1: CCTE's human Deiodinase 1 (DIO1) Inhibition Assay, Great Lakes Toxicology and Ecology Division (GLTED) Lab (AID 2283987);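 also: isolated human DIO1 enzyme in a cell-free setup rather than cells; enzyme activity read as free iodide liberated from substrate via Sandell-Kolthoff colorimetry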
# How it was run: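 Inhibition of human deiodinase 1 is scored as reduced iodide liberation after a 3 h enzyme–chemical incubation, detected colorimetrically by the Sandell-Kolthoff reaction against DMSO controls.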
# Chain of Ratio of Nucleoli Translocation and Cytoplasm, AR (gene 367) (P10275 whole entry, looked up): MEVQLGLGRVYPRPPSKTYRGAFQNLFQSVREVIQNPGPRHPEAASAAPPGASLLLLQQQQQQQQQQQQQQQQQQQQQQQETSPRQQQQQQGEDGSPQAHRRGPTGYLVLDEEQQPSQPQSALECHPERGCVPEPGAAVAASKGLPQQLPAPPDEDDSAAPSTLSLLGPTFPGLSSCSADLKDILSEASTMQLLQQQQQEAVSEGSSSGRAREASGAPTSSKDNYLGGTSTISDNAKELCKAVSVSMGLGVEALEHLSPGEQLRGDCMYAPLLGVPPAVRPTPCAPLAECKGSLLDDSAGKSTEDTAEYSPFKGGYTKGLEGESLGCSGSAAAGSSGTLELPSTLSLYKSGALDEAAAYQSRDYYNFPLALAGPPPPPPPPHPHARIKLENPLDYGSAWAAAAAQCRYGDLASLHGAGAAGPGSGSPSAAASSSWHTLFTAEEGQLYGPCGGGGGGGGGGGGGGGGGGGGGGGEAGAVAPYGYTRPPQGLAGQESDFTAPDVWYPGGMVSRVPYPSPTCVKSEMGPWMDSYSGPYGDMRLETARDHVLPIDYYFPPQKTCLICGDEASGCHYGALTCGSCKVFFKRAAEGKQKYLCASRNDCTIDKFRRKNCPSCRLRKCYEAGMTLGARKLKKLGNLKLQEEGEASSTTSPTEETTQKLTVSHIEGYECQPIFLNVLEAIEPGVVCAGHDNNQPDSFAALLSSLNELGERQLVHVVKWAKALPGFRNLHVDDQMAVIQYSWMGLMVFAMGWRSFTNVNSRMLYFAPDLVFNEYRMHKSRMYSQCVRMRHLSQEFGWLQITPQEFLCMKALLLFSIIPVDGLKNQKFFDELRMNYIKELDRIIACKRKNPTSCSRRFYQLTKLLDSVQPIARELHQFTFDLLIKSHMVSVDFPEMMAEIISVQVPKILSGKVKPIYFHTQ
# Chain of Nucleoli Translocation, AR (gene 367) (P10275 whole entry, looked up): as above
smiles,measurement,setting,value
O=C(O)c1ccccc1C(c1ccc(O)cc1)c1ccc(O)cc1,outcome,[1],inactive
c1ccc2c(c1)ccc1ccccc12,outcome,[2],inactive
same,outcome,[3],inactive
same,outcome,[4],inactive
NC(=O)N(O)[C@@H]1C=C[C@H](Oc2cccc(Oc3ccc(F)cc3)c2)C1,AC50,[5],22.1 µM (active)
same,AC50,[6],32.4 µM (active)
same,outcome,[7],inactive
same,outcome,[8],inactive
same,outcome,[1],inactive
COc1cc(CCC(=O)CC(=O)CCc2ccc(O)c(OC)c2)ccc1O,outcome,[3],inactive
same,outcome,[4],inactive
CCC(=C(c1ccc(O)cc1)c1ccc(OCCN(C)C)cc1)c1ccccc1,AC50,[9],80.8 µM (active)
same,AC50,DIO1 (gene 1733),46.5 µM (active)
same,AC50,[2],22.5 µM (active)
same,outcome,[3],inactive
same,AC50,[4],26.2 µM (active)
same,outcome,[1],inactive
Cc1oc(-c2ccccc2)nc1CCOc1ccc(C[C@H](Nc2ccccc2C(=O)c2ccccc2)C(=O)O)cc1,outcome,[9],inactive
same,AC50,DIO1 (gene 1733),72.1 µM (active)
same,outcome,[2],inactive
same,outcome,[3],inactive
same,outcome,[4],inactive
CCCCCCCCCCCCCCCS(=O)(=O)Oc1ccccc1,outcome,[1],inactive
CC(C)CCCCCCOC(=O)CCCCC(=O)OCCCCCCC(C)C,outcome,[1],inactive
CC(C)(C)c1cc(C(C)(C)C)c(O)c(C(C)(C)C)c1,outcome,[1],inactive
ClC1=C(Cl)C(Cl)(Cl)C(Cl)=C1Cl,AC50,DIO1 (gene 1733),78.5 µM (active)
CCCCCCCCCCCCN1CCCC1=O,AC50,DIO1 (gene 1733),159 µM (active)
same,AC50,[5],31.4 µM (active)
same,AC50,[6],34.8 µM (active)
same,outcome,[7],inactive
same,outcome,[8],inactive
same,outcome,[1],inactive
NC(=O)N1C(=O)C(C(=O)c2cc(Cl)cs2)c2cc(F)c(Cl)cc21 (centres undefined),AC50,DIO1 (gene 1733),37.4 µM (active)
same,outcome,[2],inactive
same,outcome,[3],inactive
same,outcome,[4],inactive
same,AC50,[5],5.91 µM (active)
same,AC50,[6],17.7 µM (active)
same,outcome,[7],inactive
same,AC50,[8],2.3 µM (active)
CC[C@H](c1ccc(O)cc1)[C@@H](CC)c1ccc(O)cc1,AC50,[2],50 µM (active)
same,outcome,[3],inactive
same,AC50,[4],50 µM (active)
same,AC50,[5],20.8 µM (active)
same,AC50,[6],30 µM (active)
same,AC50,[7],40.4 µM (active)
same,AC50,[8],12.6 µM (active)
same,outcome,[1],inactive
Nc1cccc2c(N)cccc12,outcome,[2],inactive
same,outcome,[3],inactive
same,outcome,[4],inactive
same,outcome,[5],inactive
same,outcome,[6],inactive
same,AC50,[7],39.8 µM (active)
same,outcome,[8],inactive
O=C(/C=C/c1ccc(O)cc1)CC(=O)/C=C/c1ccc(O)cc1,outcome,[2],inactive
same,outcome,[3],inactive
same,outcome,[4],inactive
CC#C[C@]1(O)CC[C@H]2[C@@H]3CCC4=CC(=O)CCC4=C3[C@@H](c3ccc(N(C)C)cc3)C[C@@]21C,AC50,[1],1.74 µM (active) and 2.84 µM (active)
CN(C)C=O,outcome,[1],inactive
CN1CCN(c2ccccc2/C=C2\SCCN(c3ccc(Cl)c(Cl)c3)C2=O)CC1,outcome,[5],inactive
same,outcome,[6],inactive
same,outcome,[7],inactive
same,AC50,[1],10.3 µM (active)
